The panel holds about 79,000 compounds, 15% with a hit somewhere; the sample as a whole holds those more often. A number with no mark means an inactive call. Calls of active or inactive are those of the source. Rule as the data show it: active = growth inhibition above about 70%; inactive = the rest.
Experiment: NCI Yeast Anticancer Drug Screen. Data for the rad14 strain (AID 159);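 also: 0% = growth of vehicle-treated control cultures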
Conditions: S. cerevisiae rad14 strain growth inhibition, stronger effect = higher value
Description: Growth inhibition of yeast strains with defined genetic alterations is measured as a screen for potential anti-cancer activity. Selected strains with alterations in DNA damage repair or cell cycle control were exposed to compounds and growth inhibition was measured relative to vehicle treated controls. The strain used in this assay is rad14

Row | SMILES | growth inhibition (at 1.2 µM) | growth inhibition (at 3.7 µM) | growth inhibition (at 11.0 µM) | growth inhibition (at 33.0 µM) | growth inhibition (at 100.0 µM)
1 | Cc1cc(O)c(C(C)C)cc1SC#N | -4% | 0% | 55% | 46% | 99% (active)
2 | COc1ccc2nc3cccc([N+](=O)[O-])c3c(NCCCCCC(=O)O)c2c1 | 96% (active) | 99% (active) | 99% (active) | 99% (active) | 99% (active)
3 | NC(=S)N1N=C2c3ccccc3CC[C@@H]2[C@@H]1c1ccccc1 | -36% | -33% | -25% | 2% | 84% (active)
4 | COc1cc2c(cc1O)[C@H](C)C(c1ccccc1OC)O2 (stereo not given in full) | -7% | -11% | -11% | 7% | 96% (active)
5 | Nc1cccc(-c2cc[cH-]c2)c1.[Fe+2].c1cc[cH-]c1 | 0% | 6% | 14% | 25% | 96% (active)
6 | CC1CCC(C2=CSC3CCCCC3N2)CC1 (stereo not given) | -20% | -16% | -11% | -6% | 76% (active)
7 | CN(CCOc1ccc(Cl)cc1)CCOc1ccc(Cl)cc1 | 28% | 25% | 48% | 99% (active) | 99% (active)
8 | O=[N+]([O-])c1ccc(S(=O)(=O)Cc2ccccc2)c([N+](=O)[O-])c1 | 7% | 10% | 22% | 74% (active) | 99% (active)

From PubChem BioAssay (NCI)
